From PubChem BioAssay AID463173 (ICCB-Longwood Screening Facility, Harvard Medical School, 2010) come the findings set out here.

The campaign covered roughly 52,000 compounds. About 1,700 (3.3%) were called active. This excerpt belongs to a sample that is enriched for actives. A number with no mark means an inactive call. No stated cut-off is given here; in the data, active means survival mostly below about 52% (no sharp cut-off); inactive means mostly above about 56%.

The test system of this assay is Wild type. Briefly: growth inhibition of S. aureus wild type versus tarO mutant, primary screen, teichoic acid synthesis inhibitors, RN4220, OD600 (AID 463173). The following applies: S. aureus RN4220 wild type/DeltatarO growth, OD600, 18 h, stronger effect = lower value, screened at 18.75 µg/mL (by protocol).
For `COc1cc(OC)c(Nc2nc3ccccc3nc2-n2nc(C)cc2C)cc1Cl`, the survival was 80%. To `CC1CCCCN1CCCNC(=O)c1cc(Sc2ccc(Cl)cc2)nc2ccccc12` (stereo not drawn) belongs 78%. `CCOC(=O)C1CCN(c2c(C(=O)c3ccc(OCC)cc3)cnc3ccc(OC)cc23)CC1`: the survival was 0% (active).

For the compound `Cc1ccccc1-c1nc(CS(=O)CC(=O)NCCc2ccc(Cl)cc2)c(C)o1` (stereo not drawn), the survival was 128%. The value for `COc1ccc(CNC(=O)CCC2N=C3c4ccccc4N=C(SCc4ccc(F)cc4)N3C2=O)cc1` (stereo not drawn) was 82%; that for `Cc1cccc(C(=O)Nc2sc3c(c2C(=O)Nc2ccccc2)CCC3)c1` was 67%; that for `CC(=O)c1ccc(N2CCN(C(=O)CCCn3c(=O)[nH]c4ccsc4c3=O)CC2)cc1` was 66%. The value for `CCOC(=O)c1ccc(N2C(=O)c3[nH]nc(-c4ccc(OC)cc4)c3C2c2ccc(C)cc2)cc1` (stereo not drawn) was 89%. To `CCOc1ccc(CCNC(=O)c2cnc3c(-c4ccccc4)c(C)nn3c2C)cc1OCC` belongs -3% (active); to `CCCOc1ccc(C2c3c(-c4ccccc4O)n[nH]c3C(=O)N2Cc2cccnc2)cc1` (stereo not drawn), 3% (active).

Regarding `CCOc1ccc(-n2c(-c3ccc(Br)cc3)cc3c2CC(C)(C)CC3=O)cc1`, the survival was 8% (active). For `CCn1cc(C(=O)NCC(C)C)c(=O)c2cc(F)c(N3CCN(C(=O)c4ccco4)CC3)cc21`, the survival is 107%. `O=C1CN(C(=O)c2ccccc2C(F)(F)F)C(c2ccccc2)c2cc(F)ccc2N1` (stereo not drawn): the survival is 66%.

For the compound `Cc1ccc(O)c(-c2n[nH]c3c2C(c2ccc(F)cc2)N(Cc2ccco2)C3=O)c1` (stereo not drawn), the survival is 2% (active). To `CCCNC(=O)CSc1nc(-c2ccccc2)cc(C(F)(F)F)n1` belongs 112%; to `CCOc1ccccc1CNC(=O)c1ccc2c(c1)N(Cc1ccc(C)cc1)CCS2`, 79%; to `Cc1nn(-c2ccccc2)c2sc(C(=O)Nc3cccc(O)c3)cc12`, 43%. The value for `Cc1ccc(C)c(N2CCN(CCCNC(=O)c3ccc4nc(N5CCC(C)CC5)sc4c3)CC2)c1` was 1% (active); that for `O=C(CS(=O)(=O)c1cccc2nsnc12)N1CCN(c2ccc(F)cc2)CC1` was 97%; that for `CCN(CC)S(=O)(=O)c1ccc(NC(=O)[C@H](CSCc2ccccc2)N2Cc3ccccc3C2=O)cc1` was 130%.

Take `COc1ccc(NC(=O)c2cc3c(=O)n(Cc4cccs4)ccc3nc2C)c(OC)c1`: the survival is 83%. The value for `Cc1ccc(C)c2sc(N3CCN(C(=O)c4ccco4)CC3)nc12` was 159%; that for `COC(=O)c1c(NC(=O)c2ccccc2C(=O)O)sc2c1CCCC2` was 110%. In the case of `Cn1cc(S(=O)(=O)N2CCCC2)cc1C(=O)Nc1ccc(C(F)(F)F)cc1`, the survival is 109%. Turning to `COC(=O)c1c(NC(=O)/C(C#N)=C/c2ccccc2)sc2c1C(C(=O)OC)CC2` (stereo not drawn), the survival was 82%. To `CCCOc1ccc(NC(=O)CC2C(=O)N(c3ccc(C)cc3)C(=O)N2C(C)C)cc1` (stereo not drawn) belongs 133%; to `CCOc1ccc(NC(=O)N(Cc2cn(CC)c3ccccc23)C2CCCCCC2)cc1`, 0% (active); to `O=C(NCCc1ccc(Cl)cc1)c1nc(-c2cccc(F)c2)n2c1CCCCC2`, 140%.
